# YopH inh: blocks Yersinia enterocolitica YopH tyrosine phosphatase. actives 0.16% (n = 140,000). fluorescence Ex485/Em525. inhibition, % (no concentration beside the values). AID 898; in the data active = inhibition above about 50%
# RmlCD inh mix: RmlC/RmlD inhibition, mixture screen; RmlC/RmlD coupled enzyme inhibition, 384-well mixture HTS; inhibition, % at 5.5 µM; actives 0.39% (n = 110,000); in the data active = inhibition above about 30%, passing the limit was not always enough
# RmlCD artifact: RmlC/RmlD fluorescence artifact, counter-screen; shares compounds with RmlCD inh mix; RmlC/RmlD assay fluorescence artifact counter-screen; calls only; actives 96% (n = 360); AID 1696; call rule not given here;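 note: compound alone with no enzyme and no substrates present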
# The depositor's hits bear a star; i = inactive; ? = inconclusive; / = no result given; + = active, no number. Rows were chosen to be rich in hits. Some 0.44% of all compounds tested hit in one or more screens of this group.
SMILES,YopH inh,RmlCD inh mix,RmlCD artifact
CC(=O)c1nc(N2C(=O)CC(Cc3ccccc3)C2=O)sc1C (centres undefined),-33.9,/,/
Cc1ccn(C(=O)c2cc3cc(Cl)ccc3oc2=O)n1,-27.4,1.4,/
CCCOc1ccc2ccccc2c1/C=N/n1c(C)nnc1-n1nc(C)cc1C,-43.2,-2.3,/
COC(=O)c1cc(C(C)=O)n2ccccc12,10.9,-9.9,/
CN(c1cccc(Cl)c1)S(=O)(=O)c1cccc(C(=O)NC2=NCCS2)c1,-25.6,-13.1,/
Cc1cc(C)cc(-n2cc[nH]c2=S)c1,-12.6,/,/
Fc1ccc(Cn2ccc(-c3cnc(-c4ccccc4)s3)n2)cc1,-19.4,-8.6,/
O=C(OC1C[C@@H]2CC3C[C@H](C1)N2CC3=O)c1c[nH]c2ccccc12 (some centres undefined),/,-14.9,/
C=CC[C@@H]1C=C[C@H](O/N=C/c2ccc(C(=O)N3[C@H](c4ccc(C)cc4)[C@@H](C)CC[C@H]3C(=O)OC)cc2)[C@@H](CO)O1,-16.8,/,/
CCOC(=O)c1cc2c(=O)n3ccccc3nc2n(CC(C)C)c1=NC(=O)c1ccco1,3.8,13.9,/
Cc1ccc(-n2c(=O)c(C#N)cc3c(=O)n4cccc(C)c4nc32)cc1,-21.2,i,/
O=C(NCCN1CCOCC1)c1cc(Cl)ccc1[N+](=O)[O-],-33.9,/,/
COCCn1c(N)c(C#N)c2nc3ccccc3nc21,13.8,55.4*,+
COc1ccc(C#Cc2c(-c3ccsc3)oc3ccc(-c4cc(OC)c(OC)c(OC)c4)cc23)cc1,/,59.7*,+
CC1=NN(C(=O)c2ccc(Cn3cc([N+](=O)[O-])cn3)cc2)C(O)(C(F)(F)F)C1 (centres undefined),-12.5,/,/
CCC(=O)OC1=C2C(=Nc3c(c(=O)n(C)c(=O)n3C)C2c2ccccc2)c2ccccc21 (centres undefined),-18.0,/,/
CCOC(=O)c1nn(-c2ccc(Cl)cc2)c2nc(CC)c(C#N)c(=O)n12,-19.5,84.9*,+
O=C(O)c1cc(-c2ccco2)nc2ccccc12,-22.2,53.6*,+
COc1ccc(OC)c(NC(=O)c2cc(-c3ccc(C)cc3O)n[nH]2)c1,91.6*,2.3,/
Cc1oc2c(c1C(=O)c1ccc(Cl)cc1)C(=O)C(=O)c1ccccc1-2,5.5,/,/
CCCNC(=O)COc1ccc(S(=O)(=O)Nc2ccc(C)cc2)cc1,-2.1,6.1,/
Cc1ccc(-c2c(C)n([O-])c3c([n+]2=O)CCCC3)o1,-9.9,8.6,/
CCOC(=O)c1cc(C(=O)OCC)c2ccccn2c1=O,1.0,70.7*,+
Cc1ccc2nc3c(cc(C#N)c(=O)n3-c3nccs3)c(=O)n2c1,-22.9,106.6*,+
CCCCCCn1nc(C(=O)Nc2nc3c(s2)CCCC3)c2ccccc2c1=O,0.3,/,/
SMILES,YopH inh,RmlCD inh mix,RmlCD artifact
N#Cc1c(-c2ccco2)cc(-c2ccccn2)nc1N,-11.0,46.5*,+
Cc1ccc2nc3c(cc(C#N)c(=O)n3CC3CCCO3)c(=O)n2c1 (centres undefined),-39.2,105.5*,+
O=C(Oc1cccc(/C=N/Nc2nc(Nc3ccccc3)nc(N3CCOCC3)n2)c1)c1ccco1,-28.7,/,/
CC(Oc1cc(Cl)ccc1Cl)C(=O)N/N=C\c1ccnn1C (centres undefined),-17.2,/,/
COc1ccc(OC)c(NC(=O)Cc2coc3cc(C)cc(C)c23)c1,-3.9,6.4,/
Cc1ccc(CNC(=O)c2ccc(OCC3CCCO3)cc2)cc1 (centres undefined),-2.6,/,/
O=C(COc1ccc(Cl)cc1Br)NC(=O)NCc1ccccc1,-31.1,/,/
CC1CCCCN1C(=O)/C(=C\c1ccccc1)c1ccccc1 (centres undefined),-18.9,-9.3,/
CC1CN(C(=O)/C(C#N)=C2\N=C(NC(=O)c3ccccc3Cl)c3ccccc32)CC(C)O1 (centres undefined),4.1,/,/
O=C(OCC(=O)N1CCN(C(=O)c2ccco2)CC1)c1cc(-c2ccco2)nc2ccccc12,-36.7,30.3*,+
C=CCn1c2ccccc2c2nnc(SCCCn3c(=O)[nH]c4ccccc43)nc21,21.9,71.4*,/
CCO[C@H]1OC(C(N)=O)=C[C@@H](C2CC2)[C@@H]1CCCO,/,5.4,/
N#Cc1c(-c2ccco2)cc(-c2cccnc2)nc1N,-51.5,?,/
CCC(=O)N(CC(=O)Nc1sc(C)c(C)c1C(N)=O)C1CCCCC1,-22.7,-13.2,/
C=CCSC(=C(C#N)C#N)c1cc2c([nH]1)CCCC2,-2.6,7.7,/
CCC(C)/C=C(C)/C=C/C1=CC2=C(Cl)C(=O)C(C)(OC(C)=O)C(=O)C2=CO1 (centres undefined),/,32.5*,+
CCOC(=O)c1cc2c(=O)n3ccccc3nc2n(Cc2ccccc2)c1=N,-12.2,30.7*,/
O=C(Nc1ccccc1)C1=C(O)CC(c2ccc(Cl)cc2)N2CCN=C12 (centres undefined),-18.3,/,/
C/C(=N\N=c1/scc(C)n1Cc1ccco1)c1cccc([N+](=O)[O-])c1,-28.3,/,/
O=C(O)c1cc2c(ccc3ccccc32)oc1=O,-11.9,82.1*,+
COc1cccc(CN(C)C(=O)Nc2cccc(C(F)(F)F)c2)c1OC,-30.0,/,/
O=C(Nc1nc2ccccc2s1)c1ccc(N2CCCCC2)c([N+](=O)[O-])c1,-20.1,/,/
Cc1oc2ccccc2c1-c1cn2c(n1)SCC2,55.4*,51.9*,+
Cn1c(C(=O)NCc2ccccn2)cc2c(=O)n3ccccc3nc21,-26.4,95.6*,+
CCOC(=O)c1nn(-c2ccc(Cl)cc2)c2nc(-c3ccc(C)cc3)c(C#N)c(=O)n12,2.7,10.7,/
SMILES,YopH inh,RmlCD inh mix,RmlCD artifact
CCNc1cc2n(c(=O)n1)CCc1cc(OC)c(OC)cc1-2,-0.5,17.3,/
COc1ccc(/C=N/NC(=O)Nc2cccc3nsnc23)c(OC)c1,-21.6,38.7*,+
CSc1nnc(C)c(=O)n1COC(=O)c1ccc(S(=O)(=O)N(C)C)cc1,-27.3,/,/
CN(C)c1ccc(-c2nc3ccccn3c2/N=C/c2ccc(Br)cc2)cc1,-12.2,/,/
O=C(NCc1ccco1)C1CC(c2ccc(C(F)(F)F)cc2)=NO1 (centres undefined),/,4.7,/
NC(=O)c1nn(-c2ccccc2)nc1NC(=O)CN1CCCCC1,-14.7,6.5,/
Cc1cc(C)c2c(n1)nn1c(NCCCN(C)C)cc(C)nc21,-36.5,86.0*,+

# Bioassay records (PubChem BioAssay)
